Compound activity: PubChem, National Center for Advancing Translational Sciences (NCATS)
A selection: hits, their analogues and other compounds. The true share with any hit is near 12%.
JMJD2A Tudor inh – JMJD2A Tudor domain (human) inhibition. O75164. AlphaScreen JMJD2A-Tudor / H3K4me3 peptide binding. Potency, µM (doses to about 114 µM), most hits filed as inhibitors. 390,000 compounds, 4.4% hits; further: nearly all actives have a fitted effect of over 50% in size
HP1b binding inh – blocks HP1-beta chromodomain binding to methylated histone tails | AlphaScreen HP1-beta / biotin-H3K9me3 peptide binding | Potency, µM (titrated, usually from 114 µM), usual class: inhibitors | 390,000 compounds, 0.56% hits; further: nearly all actives have a fitted effect of over 70% in size
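AlphaScreen: HP1-beta (50 nM) preformed 30 min with biotin-H3(1-18)K9me3 peptide (50 nM) in PBS pH 7.4, 0.01% Tween-20. Compound added for 30 min at RT, then streptavidin donor/nickel chelate acceptor beads (10 ug/mL) for 30 min.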
PI5P4Ka inh – blocks human PI5P4K alpha kinase activity | PI5P4Kalpha enzyme, ADP-Glo luminescence, 60 min; active compounds read low | 330,000 compounds, 1.2% hits | max response, % | AID 652105; active means max response of -50% or lower; inconclusive means between -30% and -50%; inactive means -30% or higher; further: value at the top dose of about 77 µM
Target sequence (P48426 whole entry, looked up): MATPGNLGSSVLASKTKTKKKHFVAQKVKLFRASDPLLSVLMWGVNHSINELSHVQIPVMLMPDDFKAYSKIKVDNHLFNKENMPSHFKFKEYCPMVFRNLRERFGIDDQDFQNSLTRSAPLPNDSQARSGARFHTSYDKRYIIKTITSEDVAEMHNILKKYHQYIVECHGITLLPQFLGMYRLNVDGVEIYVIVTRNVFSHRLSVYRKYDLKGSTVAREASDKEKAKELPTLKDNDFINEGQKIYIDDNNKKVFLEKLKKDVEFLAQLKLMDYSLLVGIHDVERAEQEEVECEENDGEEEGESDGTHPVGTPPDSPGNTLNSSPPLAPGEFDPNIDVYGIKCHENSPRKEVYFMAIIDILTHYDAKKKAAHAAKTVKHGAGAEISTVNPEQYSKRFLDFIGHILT
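Luminescence from ADP-Glo served as readout of PI5P4Kalpha activity in a qHTS format. Reaction: enzyme, substrate, compound, ATP at 5 microM final, 60 min at RT.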
G9a block – inhibitors of human histone lysine methyltransferase G9a; AID 504332; Potency, µM (top dose mostly 102 µM), hits mostly inhibitors; Q96KQ7; 350,000 compounds, 8.8% hits; G9a H3K9 monomethylation, AlphaScreen, 2 h; further: nearly all actives have a fitted effect of over 75% in size
Target sequence (Q96KQ7 913-1193 limits assumed): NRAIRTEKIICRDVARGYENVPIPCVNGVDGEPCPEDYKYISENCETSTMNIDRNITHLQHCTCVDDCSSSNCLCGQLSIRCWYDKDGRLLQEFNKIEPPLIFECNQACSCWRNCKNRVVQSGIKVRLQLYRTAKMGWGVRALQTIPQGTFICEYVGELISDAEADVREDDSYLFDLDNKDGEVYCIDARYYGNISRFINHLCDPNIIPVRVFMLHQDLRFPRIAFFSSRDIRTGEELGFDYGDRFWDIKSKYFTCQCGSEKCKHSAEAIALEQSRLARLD
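G9a (20 nM) preincubated 15 min RT with compounds, then 500 nM biotinylated H3K9 peptide and 20 uM SAM added; 2 h RT reaction. Monomethyl-H3K9 product detected by AlphaScreen with anti-H3K9me1 antibody, streptavidin donor and anti-rabbit IgG acceptor beads.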
BAZ2B block – BAZ2B (human) inhibition. Q9UIF8. AlphaScreen BAZ2B-H3K14Ac peptide displacement. Potency, µM (series often up to 114 µM), most hits filed as inhibitors. 360,000 compounds, 4.4% hits. AID 504333; further: nearly all actives have a fitted effect of over 60% in size
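In this displacement format the biotinylated H3(5-23) peptide acetylated at Lys14 serves as ligand at 50 nM, with BAZ2B at 50 nM in PBS pH 7.4 containing 0.01% Tween-20. Donor and acceptor beads are 10 ug/mL final.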
PLK1 PBD block – blocks phosphopeptide binding to human PLK1 polo-box domain | P53350 | AID 720504 | Potency, µM, most hits filed as inhibitors | 360,000 compounds, 2.8% hits | Plk1 PBD binding of FITC phosphopeptide, fluorescence polarization; further: series mostly up to about 57 µM; nearly all actives have a fitted effect of over 65% in size
Hits are given with their value; [ ] = remark or other dose. Unless noted, the call rests on the fitted dose curve; in most records, active means well fitted curve in the direction sought with a large enough effect; inconclusive means small, poorly fitted or top-dose-only effect, or another doubt; inactive means no such curve, though single readings can be large; an effect the other way counts as inactive or inconclusive.

For Cc1ccc(S(=O)(=O)N(C)C)cc1NC(=O)CSc1nc2ncc(Cl)cc2[nH]1 the results were JMJD2A Tudor inh inactive, HP1b binding inh inactive, PI5P4Ka inh inactive, G9a block 35µM, BAZ2B block inactive and PLK1 PBD block inactive.
`Cc1cc(C(=O)N/N=C/c2ccc(Br)o2)n[nH]1` gave JMJD2A Tudor inh inactive, HP1b binding inh inactive, PI5P4Ka inh inactive, G9a block inactive, BAZ2B block inactive and PLK1 PBD block inactive.
For CCN(c1ccc(OC)cc1)S(=O)(=O)c1nnc(NC(=O)CC(C)C)s1 the results were JMJD2A Tudor inh inactive, HP1b binding inh inactive, PI5P4Ka inh inactive, G9a block inactive[2.33 µM], BAZ2B block inactive and PLK1 PBD block inactive.
For Cc1ccc(S(=O)(=O)Nc2ccsc2C#N)cc1 the results were JMJD2A Tudor inh inactive, HP1b binding inh inactive, PI5P4Ka inh inactive, G9a block 40µM, BAZ2B block inconclusive and PLK1 PBD block inactive.
Cc1c(C(=O)NCc2cccc(Cl)c2)sc2nc[nH]c(=O)c12 was read as JMJD2A Tudor inh inactive, HP1b binding inh inactive, G9a block inactive and BAZ2B block inactive.
O=C(N/N=C/c1ccccc1O)C1SCCCS1 was read as JMJD2A Tudor inh inconclusive, HP1b binding inh inactive, PI5P4Ka inh inactive, G9a block inactive, BAZ2B block 79µM and PLK1 PBD block inactive.
For CC1CC(C)CN(Cc2nc(N)nc(Nc3ccc4ccccc4c3)n2)C1 (stereo not drawn) the results were JMJD2A Tudor inh inactive[11.4 µM], HP1b binding inh inactive, PI5P4Ka inh inactive, G9a block inactive, BAZ2B block 50.1µM and PLK1 PBD block inactive.
Cc1cccc(NC(=O)C(=O)NCCc2csc(-c3ccc(C(F)(F)F)cc3)n2)c1C was read as JMJD2A Tudor inh inactive, HP1b binding inh inactive, G9a block inactive and BAZ2B block inactive.
Cc1cc(C)c2c(N=NN3CCCCC3)[nH]nc2n1 was read as JMJD2A Tudor inh inactive, HP1b binding inh inactive, PI5P4Ka inh inactive, G9a block 44.7µM, BAZ2B block inactive and PLK1 PBD block inactive.
Screening Cc1cc(C(=O)N/N=C/c2ccc(-c3ccc([N+](=O)[O-])cc3Cl)o2)n[nH]1 returned JMJD2A Tudor inh inconclusive, HP1b binding inh inactive, PI5P4Ka inh inactive, G9a block 50.1µM, BAZ2B block 79.4µM and PLK1 PBD block inconclusive.
FC(F)Oc1ccc(-c2csc(=Nc3cccnc3)n2CC2CCCO2)cc1 (stereo not drawn) was read as JMJD2A Tudor inh inactive, HP1b binding inh inconclusive, PI5P4Ka inh inactive, G9a block inconclusive, BAZ2B block 45µM and PLK1 PBD block inactive.
CCS(=O)(=O)NCC(c1cccnc1)N1CCN(c2ccccc2OC)CC1 (stereo not drawn) was read as JMJD2A Tudor inh inactive, HP1b binding inh inactive, PI5P4Ka inh inactive, G9a block inconclusive, BAZ2B block inactive and PLK1 PBD block inactive.
`O=C1NC[C@@H](CCCCN2C[C@H](Cc3ccc(O)cc3)N(CCc3ccc(O)cc3)C(=O)C2=O)N(Cc2ccccc2)C1=O` gave PI5P4Ka inh inactive and PLK1 PBD block inactive.
For CCc1cccc(NC(=O)CCSCCC(=O)Nc2cccc(CC)c2)c1 the results were JMJD2A Tudor inh inactive, HP1b binding inh inactive, PI5P4Ka inh inactive, G9a block 50µM, BAZ2B block inactive and PLK1 PBD block inactive.
For COc1ccc(OC)c(S(=O)(=O)N2CCN(Cc3nc4ccc(C)cc4o3)CC2)c1 the results were JMJD2A Tudor inh inactive, HP1b binding inh inactive, G9a block inactive and BAZ2B block inactive.
For CCOC(=O)C1CCCN(CCCc2ccccc2)C1 (stereo not drawn) the results were JMJD2A Tudor inh inactive, HP1b binding inh inactive, PI5P4Ka inh inactive, G9a block inactive, BAZ2B block inactive and PLK1 PBD block inactive.
`CC(=O)Nc1ccc(C(=O)Nc2nc(-c3ccccn3)cs2)cc1` gave JMJD2A Tudor inh 56µM, HP1b binding inh inactive, PI5P4Ka inh inactive, G9a block inconclusive, BAZ2B block 5.6µM and PLK1 PBD block 24µM.
Cc1sc(NC(=O)CCS(=O)(=O)c2ccccc2)c(C#N)c1C was read as JMJD2A Tudor inh inactive, HP1b binding inh inconclusive, PI5P4Ka inh inconclusive, G9a block inconclusive, BAZ2B block inactive and PLK1 PBD block 13.4µM.
`O=C(CSc1n[nH]c(=O)[nH]c1=O)N/N=C/c1ccccc1O` gave JMJD2A Tudor inh inactive, HP1b binding inh inactive, PI5P4Ka inh inactive, G9a block inactive, BAZ2B block inactive and PLK1 PBD block inactive.
Screening COC(=O)c1[nH]c2ccc(Br)cc2c1NC(=O)CN1CCCc2ccccc21 returned JMJD2A Tudor inh inactive, HP1b binding inh inactive, PI5P4Ka inh inactive, G9a block inactive, BAZ2B block inactive and PLK1 PBD block inactive.
`O=C(Nc1ccc(C(=O)N2CCOCC2)cc1)C1CC1` gave JMJD2A Tudor inh inactive, HP1b binding inh inactive, PI5P4Ka inh inactive and PLK1 PBD block inactive.
`COc1ccccc1CN1CC(C(=O)N(C)Cc2ccc(C)o2)CCC1=O` (stereo not drawn) gave JMJD2A Tudor inh inactive, HP1b binding inh inactive, PI5P4Ka inh inactive, G9a block 35µM, BAZ2B block inactive and PLK1 PBD block inactive.
O=C(NCCOCCO)C(=O)Nc1c2c(nn1-c1ccc(F)cc1)CSC2 was read as JMJD2A Tudor inh inactive, HP1b binding inh inactive, G9a block 13µM and BAZ2B block inactive.
`CN1c2ccccc2-c2nc(SCC(=O)Nc3ccccc3)ncc2S1(=O)=O` gave JMJD2A Tudor inh inactive, HP1b binding inh inactive, G9a block inactive and BAZ2B block inactive.
Screening CCCCN(C(=O)CSc1nnc(Nc2ccccc2)s1)c1c(N)n(CCC)c(=O)[nH]c1=O returned JMJD2A Tudor inh inactive, HP1b binding inh inactive, PI5P4Ka inh inactive, G9a block 40µM, BAZ2B block inactive and PLK1 PBD block inconclusive.
Screening O=C(NCc1ccccn1)c1coc(=O)c(Br)c1 returned JMJD2A Tudor inh inconclusive, HP1b binding inh inactive, PI5P4Ka inh inactive, G9a block inconclusive, BAZ2B block 18µM and PLK1 PBD block inactive.
CC1CCN(C(=S)c2ccc(O)cc2)CC1 was read as JMJD2A Tudor inh inactive, HP1b binding inh inactive, PI5P4Ka inh inactive, G9a block 35µM, BAZ2B block inactive and PLK1 PBD block inconclusive.
For Cc1nc(NC(C)c2ccccc2)sc1C(=O)Nc1ccccc1 (stereo not drawn) the results were JMJD2A Tudor inh inactive, HP1b binding inh inactive, PI5P4Ka inh inactive, G9a block inactive, BAZ2B block inconclusive and PLK1 PBD block 24µM.
For CC1(c2nnnn2Cc2ccccc2)CCC(=O)N1CCc1ccc(O)cc1 (stereo not drawn) the results were PI5P4Ka inh inactive and PLK1 PBD block inactive.
CCOC(=O)N1CCc2c(sc3[nH]c(=S)[nH]c(=S)c23)C1 was read as JMJD2A Tudor inh inactive, HP1b binding inh inactive, PI5P4Ka inh -66.9, G9a block inactive, BAZ2B block inactive and PLK1 PBD block inconclusive.
COc1ccc(OC)c(NC(=O)c2c(NCc3cccs3)sc3c2CCCCC3)c1 was read as JMJD2A Tudor inh inconclusive, HP1b binding inh inactive, G9a block 11µM and BAZ2B block 22µM.
